# Bioassay records: PubChem, several laboratories
# HSF1 inhib = HSF1 inhibition; AID 2098; 300,000 tested, 0.77% active; activity change, negative = inhibition, % at 7.5 µM (by protocol); NIH3T3-HGL HSE-luciferase, MG132-induced, luminescence 8 h; active compounds read low;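 active = more than half of replicate wells show activity change below -50%, luminescence cut by over half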;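 note: luciferase reports HSF-1 transcriptional activity via heat shock element; 0% = median of DMSO wells and -100% = zero luminescence signal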
# HSF-1 act = increases HSF-1 driven luciferase reporter signal. NIH3T3-HGL HSF-1 luciferase reporter, MG132, 8 h; 100% = twice DMSO control signal. activation, % at 9 µM. 300,000 tested, 1.7% active. AID 504408;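 active = mean replicate activation of at least 50% with a set share of replicates each reaching 50%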;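 note: 0% = median of the neutral control wells and 100% = twice that signal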
# AHR activator = activators of human aryl hydrocarbon receptor; activation, % at 5 µM; AHR-responsive luciferase reporter cells, luminescence; AID 2796; P35869; 320,000 tested, 2.5% active; in the data active = activation above about 47%;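 note: 0% = vehicle wells and 100% = reference agonist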
# Target sequence (P35869 whole entry, looked up): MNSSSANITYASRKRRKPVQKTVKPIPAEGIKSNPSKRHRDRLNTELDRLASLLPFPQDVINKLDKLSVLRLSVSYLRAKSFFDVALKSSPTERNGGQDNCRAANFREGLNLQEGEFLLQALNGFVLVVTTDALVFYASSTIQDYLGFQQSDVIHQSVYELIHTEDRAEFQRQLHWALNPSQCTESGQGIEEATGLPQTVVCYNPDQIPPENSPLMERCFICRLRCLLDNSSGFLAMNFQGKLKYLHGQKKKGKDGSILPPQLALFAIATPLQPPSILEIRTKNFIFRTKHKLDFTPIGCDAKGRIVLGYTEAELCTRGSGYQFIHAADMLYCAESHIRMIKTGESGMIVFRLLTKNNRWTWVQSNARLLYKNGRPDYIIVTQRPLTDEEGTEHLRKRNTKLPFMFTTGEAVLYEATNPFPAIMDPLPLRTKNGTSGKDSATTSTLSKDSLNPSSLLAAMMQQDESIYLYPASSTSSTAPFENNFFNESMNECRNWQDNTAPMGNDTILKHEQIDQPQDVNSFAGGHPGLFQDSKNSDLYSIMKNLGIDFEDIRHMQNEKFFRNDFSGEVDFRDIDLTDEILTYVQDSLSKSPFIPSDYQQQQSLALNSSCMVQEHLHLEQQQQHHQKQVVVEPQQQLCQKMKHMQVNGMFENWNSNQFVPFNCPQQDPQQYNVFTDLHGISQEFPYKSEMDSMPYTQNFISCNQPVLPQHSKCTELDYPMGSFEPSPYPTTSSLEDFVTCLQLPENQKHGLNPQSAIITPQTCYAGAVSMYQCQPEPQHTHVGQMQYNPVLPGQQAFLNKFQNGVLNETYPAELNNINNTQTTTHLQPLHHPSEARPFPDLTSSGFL
# FXN GAA850 act = increases GAA850 frataxin promoter reporter activity; HEK293 lucGAA850 FXN promoter luciferase reporter, 24 h; percent of 10 µM SAHA response; activation, % at 6 µM; 360,000 tested, 0.56% active;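 active = activation above the average of all compounds screened plus 3 SD, cutoff fixed separately per campaign, cut at about 7.5% in these data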;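 note: 0% = DMSO wells and 100% = 10 µM SAHA wells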
# Active calls of the source: *. Rows were chosen to be rich in hits. Some 4.6% of all compounds tested hit in one or more screens of this group.
SMILES,HSF1 inhib,HSF-1 act,AHR activator,FXN GAA850 act
COc1cc(CC(=O)N(c2ccccc2)c2nc(C)cs2)cc(OC)c1OC,23,62*,2,0
c1ccc(-c2nn[nH]n2)nc1,-59*,-68,6,1
COCC(=O)Nc1c(C(=O)Nc2ccc3c(c2)OCCO3)oc2ccccc12,23,38,55*,7
Brc1ccc(-c2nc(-c3cccnc3)no2)o1,14,14,63*,1
N#C/C(=C\c1ccccn1)c1ccccn1,-60*,-66,24,4
CSc1nnc(N2C(=O)C(O)=C(C(=O)c3ccco3)C2c2ccc(F)cc2)s1 (centres undefined),9,20,0,0
CCN(CC)CCCNC(=O)c1[nH]c2ccccc2c1Sc1ccc(Cl)cc1,-1,19,17,1
COc1cccc(C2=Nn3c(nnc3-c3ccccc3O)SC2)c1,2,11,58*,2
CSc1nccc(N/N=C/c2ccccc2)n1,46,72*,-3,5
CCN(CCO)c1nc(SC)nc2c1sc1nc(-c3ccco3)c3c(c12)CCC3,36,58*,1,-2
CCOc1ccccc1CNC(=O)c1c([N+](=O)[O-])c(C)nn1C,-3,9,61*,-2
